The values below come from PubChem BioAssay (NCI).

Test systems include SK-MEL-2 melanoma; EKVX NSCLC; SN12C renal; UO-31 renal; TK-10 renal; ACHN renal; CAKI-1 renal; A498 renal; CCRF-CEM leukemia; MOLT-4 leukemia.
What all share (experiment): NCI-60 one-dose screen, 48 h (100 = growth as untreated, 0 = no growth, -100 = all killed)
What all share (settings): 10 µM unless noted

Compounds without any hit were thinned out: in the full panel of roughly 83,000, 20% have a hit.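 Percent growth is the endpoint: 0 to 100 indicates growth inhibition (40 means 60% inhibition), 0 means no net growth, and negative values indicate cell death.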 A number with no mark means an inactive call. Active and inactive are the calls of the source. The calls were made as follows: active = growth percent below 10; inactive = the rest.

As for `CC(C)CCC(=O)[C@@H](C)[C@H]1[C@@H](OC2OCC(O)C(O)C2NS(C)(=O)=O)C[C@H]2[C@@H]3CC=C4C[C@@H](O)CC[C@]4(C)[C@H]3CC[C@]12C` (stereo not given in full), the growth is -36.9% (active) in the test with SK-MEL-2 melanoma; 27.7% in the test with EKVX NSCLC; 75.2% with SN12C renal; -16.1% (active) with UO-31 renal; 26.1% in the test with TK-10 renal; 42.1% in the test with ACHN renal. Further, the growth in the test on CAKI-1 renal is 24.1%; with A498 renal it was -58.4% (active); in the test with CCRF-CEM leukemia it was -8.84% (active); in the test with MOLT-4 leukemia, -0.0897% (active).
For `CCOC(=O)c1cnc(SCC)nc1SC#N`, the growth in the test with SK-MEL-2 melanoma is 96.1%; in the test with EKVX NSCLC, 99.8%; in the test on SN12C renal it was 95.7%; with UO-31 renal, 95.2%; with TK-10 renal, 84.3%; with ACHN renal, 71.3%. For the same compound, the figures for the growth in the test with CAKI-1 renal and with A498 renal were -65.3% (active) and 106%, respectively.
In the case of `CC(C)(C)c1ccc(C(=O)Nc2sc3cc(O)ccc3c2C(N)=O)cc1`, the growth in the test with SK-MEL-2 melanoma was 114%; with EKVX NSCLC, 94.6%; with SN12C renal it was 78%; in the test on UO-31 renal, 65.6%; in the test with TK-10 renal, 133%; with ACHN renal, 74.1%. Besides, the growth was 77.3% in the test with CAKI-1 renal, 107% in the test with A498 renal and 50% in the test on CCRF-CEM leukemia.
Take `COc1cc(C2CC(c3ccc(Cl)cc3)=NN2C(C)=O)ccc1Oc1nc2c(c(=O)n(C)c(=O)n2C)n1C` (stereo not given): the growth is 105% in the test on SK-MEL-2 melanoma; 83.6% in the test with EKVX NSCLC; 50.3% with SN12C renal; 76.3% in the test with UO-31 renal; 110% with TK-10 renal; 87.2% in the test with ACHN renal. The growth with CAKI-1 renal is 81.5%; in the test on A498 renal, 77.4%; in the test on CCRF-CEM leukemia it was 80.5%; with MOLT-4 leukemia, 62.6%.
With `O=P(O)(O)C(O)(Cc1cccnc1)P(=O)(O)O`, the growth was 111% in the test on SK-MEL-2 melanoma; 103% with EKVX NSCLC; 94% in the test on SN12C renal; 84.6% in the test on UO-31 renal; 144% with TK-10 renal; 100% in the test on ACHN renal. For the same compound, the growth was 94.2% in the test with CAKI-1 renal, 119% in the test with A498 renal and 79.1% in the test on CCRF-CEM leukemia.
Take `C=C(C)[C@@H]1CC[C@]2(C(=O)NS(=O)(=O)c3ccccc3)CC[C@]3(C)[C@H](CC[C@@H]4[C@@]5(C)CC[C@H](OC(=O)NS(=O)(=O)c6ccccc6)C(C)(C)[C@@H]5CC[C@]43C)[C@@H]12`: the growth with SK-MEL-2 melanoma is -6.1% (active); in the test on EKVX NSCLC it was 27.5%; in the test on SN12C renal, 13%; in the test with UO-31 renal, 8.04% (active); with TK-10 renal, 24%; in the test on ACHN renal it was 14.6%. Further, the results for the growth in the test with CAKI-1 renal and with A498 renal were 24.8% and -2.66% (active), respectively.
For the compound `CCCCCCCCCCCC1=NC(C)(C)CN1CCO`, the growth with SK-MEL-2 melanoma is 87.8%; with EKVX NSCLC, 68.7%; in the test on SN12C renal, 72.6%; in the test with UO-31 renal it was 68.3%; with TK-10 renal, 92.6%; with ACHN renal, 78.2%. For the same compound, the values for the growth in the test with CAKI-1 renal, in the test with A498 renal and with CCRF-CEM leukemia were 75%, 95.4% and 23.5%, respectively.
Consider `CNCCCn1c2c(c3ccc(Cl)cc3c1=O)C(=O)c1cc(OC)cnc1-2`, for which the growth is 77.3% in the test on SK-MEL-2 melanoma; 63.8% in the test on EKVX NSCLC; 39.7% with SN12C renal; 33.4% in the test with UO-31 renal; 54.2% in the test on TK-10 renal; 19.8% in the test with ACHN renal. Moreover, the growth in the test with CAKI-1 renal is 35.3%; in the test with A498 renal, 20.5%; in the test with CCRF-CEM leukemia, -22.5% (active); with MOLT-4 leukemia it was -29.9% (active).
For the compound `COc1ccc(C(=O)N2N=C(c3ccc(F)cc3)CC2c2cn(-c3ccccc3)nc2-c2ccccc2)cc1` (stereo not given), the growth was 75.1% with SK-MEL-2 melanoma; 70.9% in the test with EKVX NSCLC; 63% with SN12C renal; 68.1% in the test on UO-31 renal; 80.2% in the test on TK-10 renal; 86.5% with ACHN renal. Further, the growth was 63.2% with CAKI-1 renal, 93.2% with A498 renal, 57.1% in the test on CCRF-CEM leukemia and 42.2% in the test with MOLT-4 leukemia.
With `CNC(=O)c1c(NC(=O)c2ccc(C(C)C)cc2)sc2c1CCC(=O)C2`, the growth in the test with SK-MEL-2 melanoma was -6.19% (active); in the test on EKVX NSCLC, -4.35% (active); in the test on SN12C renal it was -10.8% (active); in the test on UO-31 renal, -99.6% (active); in the test on TK-10 renal, 28.7%; in the test on ACHN renal it was -90.2% (active). Further, the growth is -9.28% (active) in the test with CAKI-1 renal, -19.7% (active) in the test with A498 renal and 1.96% (active) in the test on CCRF-CEM leukemia.
In the case of `O=C(Nc1cccc(Cl)c1)Nc1ccccc1Cl`, the growth in the test with SK-MEL-2 melanoma was 98.5%; with EKVX NSCLC it was 72.1%; with SN12C renal it was 81.5%; in the test with UO-31 renal, 69.8%; in the test with TK-10 renal it was 88.5%; in the test with ACHN renal, 89.9%. For the same compound, the growth in the test with CAKI-1 renal is 71.4%; in the test with A498 renal, 63.4%; in the test on CCRF-CEM leukemia, 84.7%; with MOLT-4 leukemia, 75%.
For `O=C1OCC2=C1C(c1ccccc1)c1cc3c(cc1N2CCO)OCO3` (stereo not given), the growth in the test with SK-MEL-2 melanoma is 14.6%; with EKVX NSCLC it was 35.4%; with SN12C renal it was 39%; in the test on UO-31 renal it was 43.9%; in the test with TK-10 renal it was 63.4%; with ACHN renal, 36.5%. Also, the growth in the test with CAKI-1 renal was 35.8%; with A498 renal, 6.06% (active).
As for `CCCCn1cnc2c(SCc3ccc([N+](=O)[O-])cc3)nc(N)nc21`, the growth with SK-MEL-2 melanoma is 91.5%; with EKVX NSCLC, 103%; with SN12C renal it was 87%; in the test on UO-31 renal it was 65.2%; in the test on TK-10 renal it was 85%; in the test on ACHN renal, 87.5%. The growth with CAKI-1 renal is 87.7%; with A498 renal it was 86.3%; in the test with CCRF-CEM leukemia it was 86.3%; in the test on MOLT-4 leukemia, 24.3%.
